Results filed as inconclusive are left out. Active and inactive are the calls of the source. Calls come from the whole dose curve; as a rule, active = well fitted curve in the direction sought with a large enough effect; inconclusive = small, poorly fitted or top-dose-only effect, or another doubt; inactive = no such curve, though single readings can be large; an effect the other way counts as inactive or inconclusive.
What was measured:
[1] = molecular target: Glutathione peroxidase 1 (Homo sapiens) (UniProt P07203); assay: Primary qHTS Assay for Inhibitors of Recombinant Selenoprotein Glutathione Peroxidase 1 (GPX1) (AID 1845191); conditions: recombinant GPX1, GR-coupled NADPH fluorescence, 15 min; series mostly up to 27.7 µM; note: nearly all actives have a fitted effect of over 65% in size; for activity, negative = inhibition: % is set by controls: 0 for no effect and ±100 for the full control effect
Sequence of Glutathione peroxidase 1 (Homo sapiens) (P07203 whole entry, looked up): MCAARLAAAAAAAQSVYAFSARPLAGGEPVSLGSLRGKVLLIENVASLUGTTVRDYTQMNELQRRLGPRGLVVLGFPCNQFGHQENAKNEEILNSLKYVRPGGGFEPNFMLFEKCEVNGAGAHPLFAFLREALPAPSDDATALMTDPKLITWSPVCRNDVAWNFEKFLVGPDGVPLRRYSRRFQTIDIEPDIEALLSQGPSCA
Method in brief: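 GR-coupled assay: compounds preincubated 30 min at room temperature with GPX1, then reaction started with CHP; final 10 nM GPX1, 1 mM GSH, 0.5 mM CHP, 0.5 mM NADPH, 100 nM GR, 0.01% BSA, pH 7.5 Tris buffer. NADPH fluorescence (340/450 nm) read at 0 and 15 min.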

[2] = molecular target: Phospholipid hydroperoxide glutathione peroxidase GPX4 (Homo sapiens) (UniProt P36969); assay: Primary qHTS Assay for Inhibitors of Recombinant Selenoprotein Glutathione Peroxidase 4 (GPX4) (AID 1845192); conditions: recombinant GPX4, GR-coupled NADPH fluorescence, 15 min; series mostly up to 27.8 µM; note: nearly all actives have a fitted effect of over 65% in size; for activity change, negative = inhibition: % is set by controls: 0 for no effect and ±100 for the full control effect
Sequence of Phospholipid hydroperoxide glutathione peroxidase GPX4 (Homo sapiens) (P36969 whole entry, looked up): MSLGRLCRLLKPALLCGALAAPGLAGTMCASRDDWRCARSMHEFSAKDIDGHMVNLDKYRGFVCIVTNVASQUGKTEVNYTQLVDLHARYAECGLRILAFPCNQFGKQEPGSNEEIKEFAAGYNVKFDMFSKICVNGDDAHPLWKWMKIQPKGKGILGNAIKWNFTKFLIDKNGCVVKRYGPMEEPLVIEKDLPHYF
Method in brief: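 GR-coupled assay: recombinant GPX4 preincubated 30 min with compound at room temperature; final 200 nM GPX4, 1 mM GSH, 0.5 mM cumene hydroperoxide, 0.5 mM NADPH, 100 nM GR, 0.01% BSA, pH 7.5 Tris. NADPH fluorescence (340/450 nm) read at 0 and 15 min.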

[3] = molecular target: Luciferin 4-monooxygenase (Photinus pyralis) (UniProt P08659); assay: Primary firefly luciferase (FLuc) qHTS assay for identification of artifact compounds. (AID 1845220); conditions: purified firefly luciferase, luminescence, 5 min; series mostly up to 54.1 µM; note: nearly all actives have a fitted effect of over 60% in size;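 for activity change, negative = inhibition: plate controls were DMSO vehicle for no effect and no enzyme for full effect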
Method in brief: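 D-luciferin and ATP (10 uM each, final) in Tris acetate buffer pH 7.6 were incubated with compounds for 15 min at room temperature. The reaction was started with 10 nM Photinus pyralis luciferase and luminescence read after 5 min. Percent inhibition was fitted to a 4-parameter Hill equation.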

[4] = Primary fluorescence-based thiol-reactive (MSTI) qHTS assay for identification of artifact compounds. (AID 1845221); conditions: MSTI thiol-reactivity probe, 1 h; series mostly up to 53.8 µM;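 note: thiol-reactive compounds lower the probe fluorescence signal; nearly all actives have a fitted effect of over 65% in size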
Method in brief: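 A multi-concentration qHTS design tested compounds against 4 uM MSTI, pH 7.4 phosphate-buffered saline. Plates were protected from light for 1 h at room temperature before imaging fluorescence.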

[5] = test system: Nanoluciferase (engineered Oplophorus gracilirostris luciferase); assay: Primary Nanoluciferase (NLuc) qHTS assay for identification of artifact compounds. (AID 1845222); conditions: NLuc-conditioned medium, Nano-Glo luminescence, 5 min; series mostly up to 54.1 µM;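 note: 0% = DMSO and -100% = no enzyme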
Method in brief: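 Diluted conditioned medium from NLuc-expressing S16 cells treated with compounds for 15 min at room temperature, then Nano-Glo substrate added; luminescence read after 5 min. Percent inhibition versus no-enzyme and DMSO controls fitted to 4-parameter Hill equation.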

CC(=O)[C@@H]1C[C@H](C(C)(C)O[C@@H]2O[C@H](CO)[C@@H](O)[C@H](O)[C@H]2O)CC[C@@]2(CO)OC(=O)C[C@@H]12
inactive: Potency [1] | Potency [2] | Potency [3] | Potency [4] | Potency [5]

CC(C)(CC(=O)N1CCCC1)NCC(=O)N1C[C@@H](F)C[C@H]1C#N
inactive: Potency [1] | Potency [2] | Potency [3] | Potency [4] | Potency [5]

Fc1ccc(-c2c3cccc(C(F)(F)F)c3nn2Cc2ccc(F)cc2Cl)cc1
inactive: Potency [1] | Potency [2] | Potency [3] | Potency [4] | Potency [5]

CC1(C)CCC2(C(=O)O)C(O)CC3(C)C(=CCC4C5(C)CCC(OC6OC(CO)C(O)C(O)C6OC6OC(CO)C(O)C(O)C6OC6OCC(O)(CO)C6O)C(C)(C)C5CCC43C)C2C1 (stereo not given)
inactive: Potency [1] | Potency [2] | outcome [3] inactive [at 11.6 µM] | activity change, negative = thiol reactive [4] 154% [at 11.5 µM] | activity, negative = inhibition [5] 1.68% [at 11.6 µM]

CC(C)=CCC[C@](C)(O[C@@H]1O[C@H](CO)[C@@H](O)[C@H](O)[C@H]1O)[C@H]1CC[C@]2(C)[C@@H]1[C@H](O)CC1[C@@]3(C)CC[C@H](O)C(C)(C)C3[C@@H](O[C@@H]3O[C@H](CO)[C@@H](O)[C@H](O)[C@H]3O[C@@H]3O[C@@H](C)[C@H](O)[C@@H](O)[C@H]3O)C[C@]12C (stereo not given in full)
inactive: Potency [1] | Potency [2] | activity change, negative = inhibition [3] -2.06% [at 11.6 µM] | activity change, negative = thiol reactive [4] 209% [at 11.5 µM] | activity, negative = inhibition [5] 4.23% [at 11.6 µM]

c1cc(-c2cc(C3CCNCC3)[nH]n2)ccn1
inactive: Potency [1] | Potency [2] | Potency [3] | Potency [4] | Potency [5]
